Values joined by “and” are separate entries in the source; they are usually repeats but may differ in a detail not shown here. Equal entries are not always repeated. Inconclusive results are not listed. Where a call stands in place of a potency, no number is given. Active and inactive are the calls of the source. Unless noted, calls follow the shape of the dose curve; as a rule, active = well fitted curve in the direction sought with a large enough effect in the repeat runs; inconclusive = weak or mixed curves; inactive = no such curve, though single readings can be large; an effect the other way counts as inactive or inconclusive.
Tests used:
[1] = qHTS assay to test for compound auto fluorescence at 535 nm (green) in HEK293 cells (AID 720680)
[2] = qHTS assay to test for compound auto fluorescence at 460 nm (blue) in HEK293 cell free culture (AID 720681)
In short: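 Blue fluorescence (Ex 405/Em 460 nm, triamterene-equivalent) was read immediately after pin transfer of compound or DMSO into medium (DMEM, 10% FBS) without cells.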

[3] = qHTS assay to test for compound auto fluorescence at 535 nm (green) in HEK293 cell free culture (AID 720682)
In short: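 Intrinsic compound fluorescence is measured in culture medium containing 10% FBS, with excitation at 485 nm and detection at 535 nm, referenced to fluorescein.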

[4] = qHTS assay to test for compound auto fluorescence at 590 nm (red) in HEK293 cell free culture (AID 720683)
In short: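 Red-channel autofluorescence of compounds in culture medium (DMEM, 10% FBS), no cells, measured at 540/590 nm. Rose Bengal sodium is the reference fluorophore for equivalence.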

[5] = qHTS assay to test for compound auto fluorescence at 590 nm (red) in HepG2 cell free culture (AID 720684)
In short: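 Plate contents were MEM with 10% FBS plus test compound or DMSO, no cells. Fluorescence was recorded with 540 nm excitation and 590 nm emission.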

[6] = qHTS assay to test for compound auto fluorescence at 460 nm (blue) in HepG2 cell free culture (AID 720685)
In short: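 Compound (23 nL) or DMSO pinned into cell-free MEM with 10% FBS; blue fluorescence read at 405/460 nm excitation/emission, expressed as auto-fluorescence equivalency to triamterene.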

[7] = qHTS assay to test for compound auto fluorescence at 535 nm (green) in HepG2 cell free culture (AID 720686)
[8] = qHTS assay to test for compound auto fluorescence at 460 nm (blue) in HepG2 cells (AID 720687)
In short: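 Blue-channel autofluorescence (Ex/Em 405/460 nm, triamterene-equivalent) was measured after 1 hr compound exposure at 37 C, 5% CO2. Cells were HepG2, plated overnight at 37 C in MEM plus 10% FBS.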

[9] = qHTS assay to identify small molecule antagonists of the glucocorticoid receptor (GR) signaling pathway - cell viability counter screen (AID 720693); also: nearly all actives have a fitted effect of over 55% in size; also: potency is read from the fitted curve at half-maximal effect
[10] = qHTS assay for identifying genotoxic compounds that show differential cytotoxicity against isogenic chicken DT40 cell lines with known DNA damage response pathways - wild type cell line (AID 743012); also: nearly all actives have a fitted effect of over 60% in size; also: potency is read from the fitted curve at half-maximal effect
In short: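 Quantitative HTS on parental DT40 cells: 40 h compound treatment at 37 C/5% CO2, with viability then determined by CellTiter-Glo luminescence. Values serve as the DNA repair-proficient reference for differential cytotoxicity.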

[11] = qHTS assay for identifying genotoxic compounds that show differential cytotoxicity against isogenic chicken DT40 cell lines with known DNA damage response pathways - Rev3 mutant cell line (AID 743014); also: nearly all actives have a fitted effect of over 55% in size; also: potency is read from the fitted curve at half-maximal effect
[12] = qHTS assay for identifying genotoxic compounds that show differential cytotoxicity against isogenic chicken DT40 cell lines with known DNA damage response pathways - Rad54/Ku70 mutant cell line (AID 743015); also: nearly all actives have a fitted effect of over 60% in size; also: potency is read from the fitted curve at half-maximal effect
[13] = qHTS assay to identify small molecule antagonists of the androgen receptor (AR) signaling pathway - cell viability counter screen (AID 743033; also: nearly all actives have a fitted effect of over 45% in size; also: potency is read from the fitted curve at half-maximal effect)
[14] = qHTS assay to identify small molecule antagonists of the androgen receptor (AR) signaling pathway using the MDA cell line - cell viability counter screen (AID 743041; also: nearly all actives have a fitted effect of over 45% in size; also: potency is read from the fitted curve at half-maximal effect)
In short: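 R1881-driven MDA-kb2 AR-luc cells, 3,000/well, were dosed with library compounds for 16 h; cell health came from CellTiter-Fluor fluorescence in the reporter wells.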

[15] = biological target: Androgen receptor (Homo sapiens) (UniProt P10275); test: qHTS assay to identify small molecule antagonists of the androgen receptor (AR) signaling pathway (AID 743035; active = well fitted inhibition curve with a large enough effect in the signal ratio in the repeat runs, not every such curve was filed as active; the % refers to the signal ratio; also: potency is read from the fitted curve at half-maximal effect)
In short: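 Cell line: GeneBLAzer AR-UAS-bla GripTite (HEK293). Stimulus: R1881 added after compound. Exposure: 16 h, 37C, 5% CO2. Readout: LiveBLAzer B/G FRET fluorescence after 2 h at room temperature.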

[16] = biological target: Androgen receptor (Homo sapiens) (UniProt P10275); test: qHTS assay to identify small molecule agonists of the androgen receptor (AR) signaling pathway using the MDA cell line (AID 743040; also: nearly all actives have a fitted effect of over 20% in size)
In short: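 After a 5 h incubation at 37C and 0% CO2, MDA-kb2 reporter cells were dosed with compounds in DMSO and kept 16 h under the same conditions. Luciferase activity was then read as luminescence with ONE-Glo.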

[17] = biological target: Androgen receptor (Homo sapiens) (UniProt P10275); test: qHTS assay to identify small molecule antagonists of the androgen receptor (AR) signaling pathway using the MDA cell line (AID 743042; also: nearly all actives have a fitted effect of over 55% in size; also: potency is read from the fitted curve at half-maximal effect)
In short: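 Antagonist mode: compounds plus R1881 agonist added to MDA-kb2 AR-luc cells, incubated 16 h at 37C. Luciferase reporter luminescence quantified, with multiplexed CellTiter-Fluor readout for cell viability.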

[18] = biological target: Androgen receptor (Homo sapiens) (UniProt P10275); test: qHTS assay to identify small molecule agonists of the androgen receptor (AR) signaling pathway (AID 743036; active = well fitted activation curve with a large enough effect in the signal ratio in the repeat runs, with a control signal flat, not every such curve was filed as active; the % refers to the signal ratio)
In short: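 Agonist activity was scored by beta-lactamase reporter fluorescence in stably transfected HEK293 cells exposed to compounds for 16 h at 37C and 5% CO2. Substrate loading took 2 h at room temperature.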

[19] = biological target: Glucocorticoid receptor (Homo sapiens) (UniProt P04150); test: qHTS assay to identify small molecule agonists of the glucocorticoid receptor (GR) signaling pathway (AID 720691; active = well fitted activation curve with a large enough effect in the signal ratio in the repeat runs, not every such curve was filed as active; the % refers to the signal ratio); settings: GR-bla HeLa, beta-lactamase reporter ratio, 18 h; activation: at 62.4 µM (top of the series)
In short: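 Beta-lactamase reporter activity, read as fluorescence intensity, was measured in GR-bla HeLa cells exposed to compounds for 18 h at 37 C and then loaded with LiveBLAzer B/G FRET substrate for 2 h at room temperature.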

[20] = biological target: Glucocorticoid receptor (Homo sapiens) (UniProt P04150); test: qHTS assay to identify small molecule antagonists of the glucocorticoid receptor (GR) signaling pathway (AID 720692; active = well fitted inhibition curve with a large enough effect in the signal ratio in the repeat runs, not every such curve was filed as active; the % refers to the signal ratio)
In short: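 Fluorescence from cleaved LiveBLAzer B/G FRET substrate reports GRE-driven beta-lactamase in HeLa cells; compounds are tested against 5 nM dexamethasone (final) over 18 h at 37 C, substrate incubation 2 h at room temperature.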

Sequence of Glucocorticoid receptor (Homo sapiens) (P04150 whole entry, looked up): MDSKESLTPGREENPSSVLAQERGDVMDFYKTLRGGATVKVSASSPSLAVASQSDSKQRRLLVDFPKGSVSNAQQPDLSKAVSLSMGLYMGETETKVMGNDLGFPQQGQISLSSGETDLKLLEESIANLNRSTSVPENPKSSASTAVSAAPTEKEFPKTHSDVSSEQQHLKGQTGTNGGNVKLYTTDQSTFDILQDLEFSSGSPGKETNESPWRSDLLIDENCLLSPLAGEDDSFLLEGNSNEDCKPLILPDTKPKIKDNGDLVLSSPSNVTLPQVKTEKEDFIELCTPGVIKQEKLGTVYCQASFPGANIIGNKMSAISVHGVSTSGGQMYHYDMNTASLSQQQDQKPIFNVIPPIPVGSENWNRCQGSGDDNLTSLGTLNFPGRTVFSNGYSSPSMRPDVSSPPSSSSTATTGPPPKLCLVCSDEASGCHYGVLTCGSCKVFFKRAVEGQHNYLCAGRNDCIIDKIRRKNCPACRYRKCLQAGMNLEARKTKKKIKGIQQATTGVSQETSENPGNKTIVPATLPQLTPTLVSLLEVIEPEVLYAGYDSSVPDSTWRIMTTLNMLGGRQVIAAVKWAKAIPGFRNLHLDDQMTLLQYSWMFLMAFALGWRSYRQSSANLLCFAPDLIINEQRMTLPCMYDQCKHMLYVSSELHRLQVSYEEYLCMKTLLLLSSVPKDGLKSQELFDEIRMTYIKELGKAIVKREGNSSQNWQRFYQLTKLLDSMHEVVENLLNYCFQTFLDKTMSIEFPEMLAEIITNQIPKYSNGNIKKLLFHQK
Sequence of Androgen receptor (Homo sapiens) (P10275 whole entry, looked up): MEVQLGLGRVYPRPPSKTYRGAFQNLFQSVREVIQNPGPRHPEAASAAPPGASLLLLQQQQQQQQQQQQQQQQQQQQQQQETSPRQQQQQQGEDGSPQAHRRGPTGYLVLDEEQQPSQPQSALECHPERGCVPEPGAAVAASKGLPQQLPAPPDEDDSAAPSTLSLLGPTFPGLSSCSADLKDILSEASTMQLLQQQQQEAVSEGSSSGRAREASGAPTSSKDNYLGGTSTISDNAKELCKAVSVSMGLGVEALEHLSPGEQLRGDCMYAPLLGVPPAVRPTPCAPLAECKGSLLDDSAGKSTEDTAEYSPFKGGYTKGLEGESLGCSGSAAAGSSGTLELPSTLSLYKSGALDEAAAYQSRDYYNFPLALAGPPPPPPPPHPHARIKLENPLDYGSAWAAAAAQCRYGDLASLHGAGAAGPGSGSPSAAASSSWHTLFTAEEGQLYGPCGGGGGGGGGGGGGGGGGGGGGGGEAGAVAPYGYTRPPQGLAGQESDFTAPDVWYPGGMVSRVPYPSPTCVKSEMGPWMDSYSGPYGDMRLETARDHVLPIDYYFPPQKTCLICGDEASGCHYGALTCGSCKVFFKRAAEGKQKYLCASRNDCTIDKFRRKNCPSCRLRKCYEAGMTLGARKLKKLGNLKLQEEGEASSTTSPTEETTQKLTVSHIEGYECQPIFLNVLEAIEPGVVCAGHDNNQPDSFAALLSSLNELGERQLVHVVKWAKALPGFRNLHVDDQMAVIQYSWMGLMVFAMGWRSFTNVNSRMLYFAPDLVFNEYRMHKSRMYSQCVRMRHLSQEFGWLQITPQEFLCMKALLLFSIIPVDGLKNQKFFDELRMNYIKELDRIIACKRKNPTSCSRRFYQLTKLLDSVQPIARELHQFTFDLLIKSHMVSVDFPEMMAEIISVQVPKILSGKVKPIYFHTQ

| Compound | outcome [1] | Potency [2] | outcome [3] | outcome [4] | outcome [5] | Potency [6] | Potency [7] | Potency [8] | Potency [9] | Potency [10] | Potency [11] | Potency [12] | Potency [13] | Potency [14] | Potency [15] | Potency [16] | Potency [17] | Potency [18] | Potency [19] | Potency [20] |
| --- | --- | --- | --- | --- | --- | --- | --- | --- | --- | --- | --- | --- | --- | --- | --- | --- | --- | --- | --- | --- |
| CN=C(N)NCCC[C@H](N)C(=O)O | inactive | inactive | inactive | inactive | inactive | inactive | inactive | inactive | inactive | inactive | inactive | inactive | inactive | inactive | – | – | – | – | – | – |
| CC/C(=C(/CC)c1ccc(OP(=O)(O)O)cc1)c1ccc(OP(=O)(O)O)cc1 | inactive | inactive | inactive | inactive | inactive | inactive | inactive | inactive | inactive | inactive | inactive | inactive | – | inactive | – | – | – | – | – | – |
| COC(=O)C(CN)c1c[nH]c2ccc(OC)cc12 (centres undefined) | inactive | inactive | inactive | inactive | inactive | inactive | inactive | inactive | inactive | inactive | – | inactive | inactive | inactive | – | – | – | – | – | – |
| O=C(N[C@H](CO)[C@H](O)c1ccc([N+](=O)[O-])cc1)C(Cl)Cl | inactive | inactive | inactive | inactive | inactive | inactive | inactive | inactive | inactive | 5.96 µM (active) and 15.4 µM (active) | 7.5 µM (active) and 17.2 µM (active) | 8.41 µM (active) and 19.7 µM (active) | inactive | inactive | – | – | – | – | – | – |
| CC(C)C[C@@H](NC(=O)[C@@H](O)[C@H](N)Cc1ccccc1)C(=O)O | inactive | inactive | inactive | inactive | inactive | inactive | inactive | inactive | inactive | inactive | – | inactive | inactive | inactive | – | – | – | – | – | – |
| C=C1C(CCl)(CCl)C2(Cl)C(Cl)C(Cl)C1(Cl)C2(Cl)Cl (centres undefined) | inactive | inactive | inactive | inactive | inactive | inactive | inactive | inactive | 13.4 µM (active) | 4.73 µM (active) and 30.3 µM (active) | 2.98 µM (active) and 4.28 µM (active) | 5.96 µM (active) and 17 µM (active) | – | inactive | 34.3 µM (active) | inactive | 26.6 µM (active) | – | – | – |
| c1ccc2cc3c4ccccc4c4ccccc4c3cc2c1 | inactive | inactive | inactive | inactive | inactive | inactive | inactive | inactive | inactive | inactive | inactive | inactive | inactive | inactive | – | – | – | – | – | – |
| O=C(O)C[C@H](O)C[C@H](O)/C=C/c1c(C2CC2)nc2ccccc2c1-c1ccc(F)cc1 | inactive | inactive | inactive | inactive | inactive | inactive | inactive | inactive | inactive | 531 nM (active) | 94.4 nM (active) | 1.68 µM (active) | inactive | inactive | – | – | inactive | inactive | – | – |
| O=C(Cn1cnnn1)N[C@@H]1C(=O)N2C(C(=O)O)=C(CSc3nncs3)CS[C@H]12 | inactive | inactive | inactive | inactive | inactive | inactive | inactive | inactive | inactive | inactive | inactive | inactive | inactive | inactive | – | – | – | – | – | – |
| O=[N+]([O-])c1ccc(O)c2ncccc12 | inactive | inactive | inactive | inactive | inactive | inactive | inactive | inactive | inactive | 2980 nM (active) | 2660 nM (active) | 5.31 µM (active) | 10.7 µM (active) | 11.9 µM (active) | – | – | – | – | – | – |
| C1CCc2nnnn2CC1 | inactive | inactive | inactive | inactive | inactive | inactive | inactive | inactive | inactive | inactive | inactive | inactive | inactive | inactive | – | – | – | – | – | – |
| Cc1cnc(C(=O)O)c[n+]1[O-] | inactive | inactive | inactive | inactive | inactive | inactive | inactive | inactive | inactive | inactive | inactive | inactive | inactive | inactive | – | – | – | – | – | – |
| CC(CNC(=O)c1cccnc1)NC(=O)c1cccnc1 (centres undefined) | inactive | inactive | inactive | inactive | inactive | inactive | inactive | – | inactive | inactive | – | inactive | inactive | inactive | – | – | – | – | inactive | – |
| C[C@H](NCCc1ccc(O)cc1)[C@H](O)c1ccc(O)cc1 | inactive | inactive | inactive | inactive | inactive | inactive | inactive | – | inactive | inactive | inactive | inactive | inactive | inactive | – | – | – | – | inactive | inactive |
| NC(=O)[C@@H]1C[C@]2(NC(=O)NC2=O)c2cc(F)ccc2O1 | inactive | inactive | inactive | inactive | inactive | inactive | inactive | inactive | inactive | – | – | inactive | inactive | inactive | – | – | – | – | – | – |

From PubChem BioAssay (Tox21)
